For assay [1], the target named is Retinoic acid receptor RXR-alpha (Homo sapiens) (UniProt P19793). The assay is described as follows: OT_NURR1_NURR1RXRa_0480: Odyssey Thera (OT) 8-hour HEK293T Protein Complementation Assay for Nurr1/retinoid X receptor (RXR) (AID 2283385). In a few lines:
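Compounds are applied to HEK293T cells carrying Nurr1 and RXRα linked to reporter fragments. After 8 h, fluorescence intensity reports heterodimer formation, with DMSO as baseline.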

For assay [2] the target is unchanged. The assay is described as follows: OT_NURR1_NURR1RXRa_1440: Odyssey Thera (OT) 24-hour HEK293T Protein Complementation Assay for Nurr1/retinoid X receptor (RXR) (AID 2283386). The method in brief: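 Measured as fluorescence from a reconstituted split reporter, this 24 h HEK293T complementation assay scores compound-induced gain of Nurr1/RXRα association relative to DMSO.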

Assay [3] addresses Peroxisome proliferator-activated receptor gamma (Homo sapiens) (UniProt P37231). The assay can be described thus: OT_PPARg_PPARgSRC1_0480: Odyssey Thera (OT) 8-hour Protein-Complementation Assay for Peroxisome Proliferator-activated Receptor Gamma / SRC-1 Co-activator (AID 2283387).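 Further: nuclear to cytoplasmic split Venus YFP fluorescence ratio reporting PPARg SRC-1 interaction.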 The method in brief:
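Read-out: 488 nm N/C fluorescence ratio from complemented Venus YFP fragments, ≥350 cells per image, gain-of-signal fitted against DMSO baseline. Fusions of PPARg/SRC-1 with IFP1/IFP2 expressed transiently in HEK293T; compounds applied 8 h.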

For assay [4] the target is unchanged. The assay is described as follows: OT_PPARg_PPARgSRC1_1440: Odyssey Thera (OT) 24-hour Protein-Complementation Assay for Peroxisome Proliferator-activated Receptor Gamma/ SRC-1 Co-activator (AID 2283388).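 Further: nuclear to cytoplasmic ratio of reconstituted Venus YFP fluorescence in fixed imaged cells.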 In a few lines: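 Protein-fragment complementation between PPARg and coactivator SRC-1 was measured by fluorescence imaging in transiently transfected HEK293T cells after 24 h treatment. Signal was quantified as N/C ratio in the 488 nm channel, with DMSO as negative control.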

The nature of assay [5]: CEETOX_H295R_11DCORT: CeeTox H295R High-throughput Steroidogenesis Assay for 11-Deoxycortisol (11DCORT) (AID 2283432; active means hit-call score of the fitted dose curve at least 0.9, where 1 is the maximum; inactive means score below 0.9;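 on AC50: human adrenal H295R cells prestimulated with 10 µM forskolin for 48 h; 11-deoxycortisol secreted into the medium measured by LC-MS/MS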). To be noted: actives raise or lower the signal. In a few lines:
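H295R cells; 10 uM forskolin prestim 48 h; compound in 0.1% DMSO 48 h; media extracted with MTBE; 11-deoxycortisol by LC-MS/MS, 7-point standard curve; gain/loss vs DMSO baseline; viability by MTT in same wells.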

Assay [6] can be described thus: CEETOX_H295R_OHPREG: CeeTox H295R High-throughput Steroidogenesis Assay for OH-Pregnenolone (OHPREG) (AID 2283434; active means hit-call score of the fitted dose curve at least 0.9, where 1 is the maximum; inactive means score below 0.9). To be noted: actives raise or lower the signal. The method in brief:
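Hormone levels in spent medium were measured by tandem mass spectrometry following liquid-liquid extraction. Cells (H295R) had been forskolin-stimulated (10 uM, 48 h) before a 48 h chemical exposure at 0.1% DMSO, with activity fitted in both directions against DMSO.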

The nature of assay [7]: CEETOX_H295R_CORTIC: CeeTox H295R High-throughput Steroidogenesis Assay for Corticosterone (CORTIC) (AID 2283437; active means hit-call score of the fitted dose curve at least 0.9, where 1 is the maximum; inactive means score below 0.9;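 further: corticosterone secreted into medium quantified by mass spectrometry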). Conditions: actives raise or lower the signal. The method in brief:
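Corticosterone secreted into medium is measured by reverse-phase HPLC with tandem MS following liquid-liquid extraction. Cells are forskolin-stimulated (10 uM, 48 h) before 48 h test exposure; activity fitted in both directions against DMSO.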

Read-out in assay [8]: Tumor necrosis factor receptor superfamily member 6 (Homo sapiens) (UniProt P25445)
The assay can be described thus: LTEA_HepaRG_FAS: Life Technologies and Expression Analysis (LTEA) Assay for Fas cell surface death receptor (FAS) using HepaRG (AID 2283447; active means hit-call score of the fitted dose curve at least 0.9, where 1 is the maximum; inactive means score below 0.9). To be noted: mRNA level, 48 h; actives raise or lower the signal. In a few lines:
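FAS transcript level was measured by TaqMan qRT-PCR against three housekeeping genes after 48 h chemical exposure. Cells were HepaRG, 0.5% DMSO vehicle, with a top concentration of 100 uM and half-log dilutions over eight points, in duplicate.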

Assay [9] can be described thus: CEETOX_H295R_ESTRADIOL: CeeTox H295R High-throughput Steroidogenesis Assay for Estradiol (AID 2283440; active means hit-call score of the fitted dose curve at least 0.9, where 1 is the maximum; inactive means score below 0.9;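 further: estradiol secreted into medium quantified by LC-MS/MS after dansyl derivatisation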). To be noted: actives raise or lower the signal. The method in brief: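 Estradiol secreted into the medium was measured by tandem mass spectrometry after liquid-liquid extraction and dansylation. Human H295R cells had been forskolin-primed (10 uM, 48 h) before a 48 h chemical exposure with 0.1% DMSO.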

The nature of assay [10]: CEETOX_H295R_ANDR: CeeTox H295R High-throughput Steroidogenesis Assay for Androstenedione (ANDR) (AID 2283436; active means hit-call score of the fitted dose curve at least 0.9, where 1 is the maximum; inactive means score below 0.9;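 further: human H295R adrenal cells exposed for 48 h with androstenedione measured in medium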). To be noted: actives raise or lower the signal. The method in brief:
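Read-out is androstenedione secreted into medium, measured by tandem mass spectrometry after liquid-liquid extraction. Cells were H295R, dosed for 48 h per modified OECD 456; activity fitted in both directions relative to DMSO.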

Structures are written as SMILES. Where “and” joins values, the source holds several entries; their conditions need not be identical. Equal entries are not always repeated. Results filed as inconclusive are left out. The source holds several records for some structures; these can differ, active in one and inactive in another. Calls of active or inactive are those of the source. How the source made its calls, unless noted: active means hit-call score of the fitted dose curve at least 0.9, where 1 is the maximum; inconclusive means response in the unintended direction; inactive means score below 0.9.

Peroxisome proliferator-activated receptor gamma (Homo sapiens), sequence (P37231 whole entry, looked up, the tested form may be a part): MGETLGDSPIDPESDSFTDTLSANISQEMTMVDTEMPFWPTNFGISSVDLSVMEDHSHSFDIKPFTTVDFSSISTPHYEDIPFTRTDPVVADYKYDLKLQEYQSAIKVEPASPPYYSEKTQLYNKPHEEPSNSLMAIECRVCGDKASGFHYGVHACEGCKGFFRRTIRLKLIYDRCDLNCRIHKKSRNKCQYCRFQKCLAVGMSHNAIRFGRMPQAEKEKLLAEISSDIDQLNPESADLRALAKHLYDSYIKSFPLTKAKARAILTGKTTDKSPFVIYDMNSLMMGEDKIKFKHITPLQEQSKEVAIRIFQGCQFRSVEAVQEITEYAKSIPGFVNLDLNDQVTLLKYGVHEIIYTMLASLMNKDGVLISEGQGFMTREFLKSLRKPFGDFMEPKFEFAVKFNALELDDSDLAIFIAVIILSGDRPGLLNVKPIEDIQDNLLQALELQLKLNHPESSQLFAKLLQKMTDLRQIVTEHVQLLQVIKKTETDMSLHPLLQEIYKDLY
Retinoic acid receptor RXR-alpha (Homo sapiens), sequence (P19793 whole entry, looked up, the tested form may be a part): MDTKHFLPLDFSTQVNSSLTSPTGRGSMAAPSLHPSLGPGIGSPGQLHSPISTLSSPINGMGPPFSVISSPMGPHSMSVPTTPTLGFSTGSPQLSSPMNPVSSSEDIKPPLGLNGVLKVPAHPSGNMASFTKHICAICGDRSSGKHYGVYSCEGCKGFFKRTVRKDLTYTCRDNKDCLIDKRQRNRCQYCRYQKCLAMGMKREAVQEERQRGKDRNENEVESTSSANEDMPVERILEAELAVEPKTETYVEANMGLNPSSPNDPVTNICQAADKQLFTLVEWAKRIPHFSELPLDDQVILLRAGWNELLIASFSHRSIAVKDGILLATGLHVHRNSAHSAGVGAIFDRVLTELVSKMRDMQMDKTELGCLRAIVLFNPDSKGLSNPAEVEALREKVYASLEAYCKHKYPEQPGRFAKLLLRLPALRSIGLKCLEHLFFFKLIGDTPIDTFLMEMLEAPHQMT

Regarding `ClC1=C(Cl)[C@]2(Cl)[C@@H]3[C@H]4C[C@H]([C@@H]5O[C@H]45)[C@@H]3[C@@]1(Cl)C2(Cl)Cl`, the compound was classed as inactive in [1], in assay [2], in [3], in assay [4], in assay [7] and in [8]. Moreover, the results for the concentration at half-maximal activity (AC50) in assay [5] and in assay [6] were 7.42 µM (active) and 1.48 µM (active), respectively.
Regarding `CCOP(=S)(OCC)SCSC(C)(C)C`, the result in assay [1], in assay [2], in assay [3], in assay [4] and in assay [8] was inactive. In addition, the AC50 (in general, the concentration giving half of the maximal activity seen) in [6] was 37 µM (active).
As to `Oc1c(Cl)c(Cl)c(Cl)c(Cl)c1Cl`, the outcome in assay [1], in assay [2], in [3] and in [4] was inactive. Besides, in assay [8], the AC50 is 6.31 µM (active).
For the compound `ClC1=C(Cl)[C@]2(Cl)[C@@H]3[C@@H]4C[C@@H]([C@H]5O[C@@H]45)[C@@H]3[C@@]1(Cl)C2(Cl)Cl`, the AC50 in assay [1] is 77.7 µM (active) and 81.5 µM (active). Also, the compound was classed as inactive in [2], in assay [3], in assay [4] and in [8].
`CO/C=C(/C(=O)OC)c1ccccc1COc1cccc(C(F)(F)F)n1`: the AC50 in assay [1] was 50 µM (active); in assay [8], 9.8 µM (active). For the same compound, the compound was classed as inactive in assay [1], in [2], in [3] and in assay [4].
Turning to `Cc1cc(-c2ccc(N)c(C)c2)ccc1N`, the compound was called inactive in assay [1], in [2], in assay [3], in assay [4], in [6] and in assay [8].
`CCCCCCCCOC(=O)c1ccccc1C(=O)OCCCCCCCC`: the compound was classed as inactive in [1], in assay [2], in assay [3], in assay [4] and in [8].
Consider `Cc1cccc(C)c1N`, for which the compound was classed as inactive in [2], in [3], in assay [4], in assay [5], in assay [6] and in [7]. Also, the call in assay [9] and in assay [8] was inactive.
`c1ccc(-c2ccccc2)cc1`: the compound was called inactive in assay [2], in assay [3] and in assay [4].
`CCCN(CCC)N=O`: the compound was called inactive in assay [1], in assay [2], in assay [3], in [4] and in assay [8].
Turning to `CCOCCOC(C)=O`, the result in assay [1], in assay [3], in assay [4], in assay [5], in [6] and in [7] was inactive. For the same compound, the outcome in assay [8] was inactive.
In the case of `COc1ccc(O)c(C(C)(C)C)c1`, the compound was classed as inactive in assay [1], in assay [2], in assay [3], in [4] and in assay [8].
With `Cc1ccccc1[N+](=O)[O-]`, the compound was classed as inactive in assay [1], in assay [2], in assay [3], in [4] and in assay [8].
On to `Clc1ccc(Cl)cc1`, for which the compound was called inactive in [1], in assay [3], in assay [4] and in assay [8].
In the case of `CC(C)C(=O)OCC(C)(C)C(OC(=O)C(C)C)C(C)C` (stereo not drawn), the compound was called inactive in assay [2], in assay [3], in assay [4] and in assay [8].
`O=NN(c1ccccc1)c1ccccc1`: the compound was classed as inactive in [1], in assay [2], in assay [3], in assay [4] and in assay [8].
In the case of `O=S(=O)(O)C(F)(F)C(F)(F)C(F)(F)C(F)(F)F`, the result in [1], in [2], in assay [3], in assay [4] and in assay [8] was inactive.
In the case of `CCC(C)c1cc([N+](=O)[O-])cc([N+](=O)[O-])c1O` (stereo not drawn), the outcome in assay [1], in assay [2], in [3] and in [4] was inactive. Besides, the AC50 in assay [8] is 2.25 µM (active).
With `Nn1cnnc1`, the outcome in assay [2], in [3], in assay [4] and in assay [8] was inactive.
For `CCNc1nc(NC(C)C)nc(SC)n1`, the call in assay [2], in [3], in [4], in [6], in assay [10] and in [8] was inactive.
In the case of `CC(C)(c1ccccc1)c1ccc(O)cc1`, the outcome in assay [3], in assay [4] and in [8] was inactive.
On to `Cc1ccccc1O`, for which the compound was called inactive in [1], in assay [2], in assay [3], in [4] and in assay [8].
As for `CC(c1ccc(O)cc1)(c1ccc(O)cc1)c1ccc(O)cc1`, the compound was called inactive in assay [1], in assay [3] and in assay [4]. Moreover, the AC50 in assay [8] is 91.1 µM (active).
For `CN(C)c1nc(=O)n(C2CCCCC2)c(=O)n1C`, the call in [1], in assay [2], in assay [3], in assay [4] and in assay [8] was inactive.
For `O=C(O)C(F)(F)C(F)(F)C(F)(F)C(F)(F)C(F)(F)C(F)(F)C(F)(F)C(F)(F)F`, the outcome in assay [1], in assay [3] and in assay [4] was inactive. Moreover, in [8], the half-maximal activity concentration (AC50) is 69.2 µM (active).
Take `C=CC(N)=O`: the outcome in assay [1], in assay [2], in assay [5], in assay [7] and in [8] was inactive.
As for `CC(C)(O)C(=O)Nc1ccc([N+](=O)[O-])c(C(F)(F)F)c1`, the result in assay [1] and in assay [2] was inactive. The AC50 in assay [8] was 0.0219 µM (active).
`CCSC(=O)N(CC)C1CCCCC1`: the compound was called inactive in [1], in assay [3], in [4], in [5], in assay [7] and in assay [8].
Take `CCCCCCCCCC[N+](C)(C)CCCCCCCCCC`: the compound was classed as inactive in assay [3], in assay [4] and in [8].
For `O=C(N[C@H]1CN2CCC1CC2)c1cc2ccoc2cn1`, the compound was classed as inactive in [1], in [2], in assay [3], in assay [4] and in [8].
On to `COS(=O)(=O)OC`, for which the call in [1], in [2], in assay [3], in [4] and in [8] was inactive.
For `N#Cc1ccc(N(CC(N)=O)CC(F)(F)F)cc1C(F)(F)F`, the compound was classed as inactive in assay [3], in assay [4], in [6], in assay [9] and in [8].
Take `Clc1ccc(C(Cl)(Cl)Cl)cc1`: the compound was called inactive in assay [1], in assay [2], in assay [3], in assay [4] and in assay [8].
As to `O=C(NC(=O)c1cc(F)c(F)cc1Cl)Nc1cc(F)ccc1N1CCC(C(=O)O)CC1`, the outcome in assay [1], in assay [2], in assay [3], in assay [4] and in assay [8] was inactive.
Regarding `Oc1ccc(Cl)cc1Cl`, the compound was classed as inactive in assay [1], in assay [3], in [4], in [5], in assay [6] and in assay [7]. Further, the compound was called inactive in assay [8]. The AC50 in assay [9] was 17 µM (active).
Regarding `C=CC(=O)NCNC(=O)C=C`, the compound was classed as inactive in assay [1], in [2], in assay [3], in assay [4] and in [8].
Consider `O=C(O)C(F)(F)C(F)(F)C(F)(F)C(F)(F)C(F)(F)C(F)(F)C(F)(F)C(F)(F)C(F)(F)F`, for which the compound was classed as inactive in assay [1], in assay [2], in assay [3] and in [4]. The AC50 in assay [8] was 89.3 µM (active).
Regarding `Cc1cccc([N+](=O)[O-])c1`, the call in assay [3] and in [4] was inactive.
In the case of `CCOC(=O)C(O)(c1ccc(Cl)cc1)c1ccc(Cl)cc1`, the outcome in assay [3], in assay [4] and in assay [8] was inactive.

Values taken from PubChem BioAssay (EPA / NIEHS).
